Compound activity: PubChem, National Center for Advancing Translational Sciences (NCATS)
Compounds with a hit are over-represented: about 1.3% of the library has one in this group of screens.
BRCA1 expr act – qHTS Assay to Identify Small Molecule Activators of BRCA1 Expression. MCF7-BRCA1-FFLuc reporter, luminescence, 48 h; response scale: scaled: vehicle 0%, 10 µM genistein 100%. Potency, µM (top dose mostly 46.1 µM), inactives show at the highest dose activation, most hits filed as activators. actives 1.1% (n = 380,000). AID 624202, 2012; active = well fitted activation curve with a large enough effect; inconclusive = small, poorly fitted or top-dose-only effect; inactive = no such curve, though single readings can be large or run the other way; also: potency is read from the fitted curve at half-maximal effect; nearly all actives have a fitted effect of over 80% in size
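MCF7-BRCA1-FFLuc cells, 2000/well in phenol-red-free MEM, attached 2 h then treated 48 h at 37 C. Luciferase luminescence read 15 min after reagent; normalized to genistein maximum activation (10microM) and DMSO, concentration-response fitted.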
IL2 activator – qHTS of IL-2 Activators | activation, % (series mostly up to about 46 µM) | IL-2 activation reporter assay, cell-based qHTS; stimulated with anti-CD3/CD4/CD28 beads; in transgenic mouse T cells | actives 0.065% (n = 360,000); also: 0% is about no effect
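First, unstimulated transgenic mouse T cells were exposed to compound for 60 min. Next, anti-CD3/anti-CD4-coated beads with anti-CD28 were added. Finally, after 18 h at 37 degrees C, EGFP and DsRed were imaged.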
PKM2 activator – qHTS Assay for Activators of Human Muscle isoform 2 Pyruvate Kinase; AID 1631, 2009; purified PKM2, Kinase-Glo ATP luminescence, activation; response scale: 0% is enzyme alone, no compound; Pyruvate kinase PKM (Homo sapiens), P14618; actives 0.34% (n = 260,000); Potency, µM (highest dose often 57.5 µM), without a hit: at the highest dose activation, most hits filed as activators; active = well fitted activation curve with a large enough effect; inconclusive = small, poorly fitted or top-dose-only effect; inactive = no such curve, though single readings can be large or run the other way; also: potency is read from the fitted curve at half-maximal effect; % is scaled to controls: 0 for no effect and ±100 for the full control effect; nearly all actives have a fitted effect of over 55% in size
Target sequence (P14618 whole entry, looked up, canonical isoform): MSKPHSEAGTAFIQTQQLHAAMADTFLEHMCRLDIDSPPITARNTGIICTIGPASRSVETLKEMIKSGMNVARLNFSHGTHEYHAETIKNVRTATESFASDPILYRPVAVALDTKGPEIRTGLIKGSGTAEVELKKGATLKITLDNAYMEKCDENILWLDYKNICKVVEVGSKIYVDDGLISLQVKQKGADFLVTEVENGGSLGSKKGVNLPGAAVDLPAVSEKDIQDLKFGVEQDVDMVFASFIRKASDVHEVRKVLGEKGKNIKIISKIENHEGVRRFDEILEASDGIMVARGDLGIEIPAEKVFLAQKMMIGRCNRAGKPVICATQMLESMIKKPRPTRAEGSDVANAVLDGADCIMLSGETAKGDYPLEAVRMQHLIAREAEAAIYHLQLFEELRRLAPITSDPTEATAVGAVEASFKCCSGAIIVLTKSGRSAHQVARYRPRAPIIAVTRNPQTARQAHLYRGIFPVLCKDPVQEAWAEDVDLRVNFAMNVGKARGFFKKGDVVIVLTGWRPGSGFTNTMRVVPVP
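Kinase-Glo luminescence reports ATP generated from ADP (0.1 mM) and PEP (0.5 mM) by purified hPK-M2 after 1 h at room temperature, pH 7.2 imidazole buffer; intermediate enzyme activity allows detecting inhibitors and activators.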
TRPML1 inh – qHTS for Inhibitors of the Human Mucolipin Transient Receptor Potential 1 (TRPML1). Mucolipin-1 (Homo sapiens), Q9GZU1. actives 0.02% (n = 390,000). activity change, negative = inhibition, % (no concentration beside the values). TRPML1-inducible cells, Ca2+ dye fluorescence, FDSS; active compounds read low; inhibition of EC80 agonist-evoked calcium signal; in the data active = activity change below about -50%; inconclusive = between about -30% and that limit;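 also: stimulus is agonist 54-4 at its EC80 concentration; % is scaled to controls: 0 for no effect and ±100 for the full control effect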
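TRPML1-DL cells, Tet-induced overnight (~16 h, 37 °C) at 1,500 cells/well, were loaded with Ca8 no-wash dye plus quencher for 45-90 min at room temperature. Compounds were pinned during FDSS kinetic reading; agonist 54-4 at EC80 (4 uM final) then added.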
TRPML1 agonist – qHTS for Agonists of the Human Mucolipin Transient Receptor Potential 1 (TRPML1); Mucolipin-1 (Homo sapiens), Q9GZU1; TRPML1-expressing cells, Ca2+ dye fluorescence, FDSS; activation, % (no concentration beside the values); actives 0.12% (n = 410,000); also: 0% is about no effect
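TRPML1-DL cells, Tet-induced overnight (~16 h, 37 degrees C), loaded 45-90 min at room temperature with Ca8 no-wash calcium dye plus quencher. FDSS fluorescence: 10 s baseline, compound pin-transfer, 110 s agonist read, then EC80 54-4 (4uM final) and 110 s antagonist read.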
TSG101-PTAP inh – qHTS Assay for Iinhibitors of HIV-1 Budding by Blocking the Interaction of PTAP/TSG101; Fluorescence polarization, FITC-PTAP peptide / Tsg101 binding; Tumor susceptibility gene 101 protein (Homo sapiens), Q99816; 340,000 tested, under 10 active; AID 493005, 2010; Potency, µM (series often up to 115 µM), without a hit: top-dose activity change, negative = inhibition, hits mostly inhibitors; active = well fitted inhibition curve with a large enough effect in the main read-out, with a control signal flat, not every such curve was filed as active; inconclusive = small, poorly fitted or top-dose-only effect, or effect the other way, or a change in a side signal; inactive = no such curve, though single readings can be large or run the other way; also: potency is read from the fitted curve at half-maximal effect; % of control where 0% means no effect
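FP read-out: FITC-PTAP peptide, 50 nM final, binding Tsg101 binding domain, 10 uM final; 20 min, r.t.; 10 mM HEPES pH 7.5, 0.15 M NaCl, 0.01% Tween 20, 3 mM EDTA, 0.1 mM TCEP.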
An asterisk follows results filed as active; ? = inconclusive; . = no result shown; ! = a repeat was not active. Rule as the data show it, unless noted: active = activation above about 50%; inconclusive = mostly about 30% to 49%; inactive = weaker than that.

SMILES	BRCA1 expr act	IL2 activator	PKM2 activator	TRPML1 inh	TRPML1 agonist	TSG101-PTAP inh
CNc1cc(CSc2ccc(Cl)cc2)nc(C)n1	5µM*	2	.	-4	1	-7%
O=[N+]([O-])c1ccc(-c2nc(-c3ccncc3)no2)cc1	2.5µM*	-1	1%	-10	0	-2%
CCN1/C(=C/c2cc[n+](CCCS(=O)(=O)[O-])c3ccccc23)Sc2ccccc21	-7%	226*	-5%	17	0	-1%
CC(C)C(=O)NNc1nc2ccccc2s1	8.9µM*	-1	-9%	-10	0	-5%
C/C(N)=C(/C#N)C(=O)CSc1nc2ccccc2[nH]1	7.9µM*	1	1%	20	1	-4%
Cn1c(=O)oc2cc(S(=O)(=O)Nc3ccc4c(c3)OCO4)ccc21	-27%	-1	7.9µM*	9	3	-5%
O=C(CSc1nc2cc(Cl)ccc2o1)Nc1ccc(N2CCOCC2)cc1	13µM*	-5	1%	1	0	-7%
CN(C)c1ccc(/C=C2\C=Cc3ccccc32)cc1F	?	.	.	.	0	.
Cc1cc(C)n(-c2nc3ccccc3nc2N2CCN(S(=O)(=O)c3ccc4ccccc4c3)CC2)n1	-49%	-3	2%	-6	1	-4%
Cc1cc(CNC(=O)c2ccc3nc(Cc4ccccc4F)oc3c2)nn1C	8.9µM*	0	.	24	-1	-4%
O=C1C(Cl)=C(NCC2CCCO2)C(=O)N1CCc1ccccc1 (stereo not given)	7.9µM*	1	9%	5	3	-5%
Cc1ccc(-c2nn(-c3cccc(F)c3)cc2CN2CCN(c3ccccn3)CC2)o1	-38%	0	16µM*	6	2	3%
Cc1ccc(C(=O)CC(=O)c2ccccc2)cc1	5µM*	-1	-1%	-8	0	-1%
CCN(CC)C(=O)Cn1c(=O)n(-c2ccc(C)c(C)c2)c(=O)c2c3c(sc21)CCCCC3	4%	.	.	-29	0	.
COc1cc(NC(=S)Nc2ccc3c(c2)OCCO3)cc(OC)c1OC	58%	-2	2%	7	-1	-4%
COC(=O)c1cc2c([nH]c1=O)CC(c1ccccc1)CC2=O (stereo not given)	-4%	.	.	.	-1	.
O=C(Cc1cccs1)Nc1nc2ccccc2s1	7.1µM*	0	16%	14	-2	-1%
CC(OC(=O)C1CCN(S(=O)(=O)c2ccc(C(C)(C)C)cc2)CC1)C(=O)N1CCOCC1 (stereo not given)	-14%	-1	.	-11	-1	-3%
Cc1ccc(S(=O)(=O)c2c(N)n(Cc3ccco3)c3nc4ccccc4nc23)cc1	-66%	1	?	-2	0	-8%
COc1c(Cl)cc(Cl)cc1C(=O)Nc1ccc(CN2CCOCC2)cc1	13%	1	2%	13	0	-7%
Cn1cc(Cl)c(C(=O)Nc2nc3ccccc3s2)n1	47%	-2	-22%	0	1	-5%
Cn1c2ccccc2c2ncn(Cc3ccc(F)cc3)c(=O)c21	-29%	0	1%	-15	0	-4%
O=C(Nc1ccccc1)C1=C(O)CC(c2ccc(Cl)cc2)N2CCN=C12 (stereo not given)	-9%	0	18µM*	8	0	-3%
CCC1CCCCN1C(=O)CSc1nnc(-c2cccc(Cl)c2)o1 (stereo not given)	10µM*	-3	-2%	10	0	-3%
O=C(CSC1=NCCS1)Nc1nc2ccccc2s1	8.9µM*	-3	3%	-8	4	-8%
